Source: PubChem BioAssay (EPA / NIEHS)
Results filed as inconclusive are left out. Activity calls are given as the source filed them. Rule for the calls, unless noted: active = hit-call score of the fitted dose curve at least 0.9, where 1 is the maximum; inactive = score below 0.9.

Key:
[1] = target: Glucocorticoid receptor (Homo sapiens) (UniProt P04150); assay: ATG_GR_TRANS: Attagene TRANS-FACTORIAL HepG2 Assay for human Glucocorticoid Receptor (GR) (AID 2282978; active = hit-call score of the fitted dose curve at least 0.9, where 1 is the maximum;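 note: activators score as hits since higher reporter transcript over DMSO is fitted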); conditions: HepG2 Attagene TRANS GR reporter, mRNA transcription
Glucocorticoid receptor (Homo sapiens), sequence (P04150 whole entry, looked up, the tested form may be a part): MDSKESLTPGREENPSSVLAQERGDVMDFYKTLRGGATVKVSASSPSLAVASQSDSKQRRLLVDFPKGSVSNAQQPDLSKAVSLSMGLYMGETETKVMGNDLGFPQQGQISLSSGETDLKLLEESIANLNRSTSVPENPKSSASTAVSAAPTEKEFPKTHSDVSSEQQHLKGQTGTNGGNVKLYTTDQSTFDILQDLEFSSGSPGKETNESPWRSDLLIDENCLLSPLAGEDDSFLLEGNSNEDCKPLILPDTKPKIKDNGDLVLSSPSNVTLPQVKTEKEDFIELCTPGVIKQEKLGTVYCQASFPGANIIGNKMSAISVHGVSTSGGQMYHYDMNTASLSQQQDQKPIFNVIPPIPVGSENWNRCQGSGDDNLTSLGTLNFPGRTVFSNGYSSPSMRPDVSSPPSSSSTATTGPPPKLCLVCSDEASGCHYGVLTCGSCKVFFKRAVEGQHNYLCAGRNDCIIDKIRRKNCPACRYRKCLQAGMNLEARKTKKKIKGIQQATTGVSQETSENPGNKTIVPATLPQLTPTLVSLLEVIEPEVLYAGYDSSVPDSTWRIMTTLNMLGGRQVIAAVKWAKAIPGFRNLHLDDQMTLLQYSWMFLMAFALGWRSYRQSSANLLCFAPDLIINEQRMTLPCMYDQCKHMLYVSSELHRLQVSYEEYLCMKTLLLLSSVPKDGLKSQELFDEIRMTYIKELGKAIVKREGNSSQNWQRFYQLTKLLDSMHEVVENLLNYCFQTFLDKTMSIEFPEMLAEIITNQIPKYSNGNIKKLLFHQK
How it was run: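 Measurement of GAL4-UAS-driven reporter mRNA in human HepG2 liver cells 24 h post-dosing, using RT-PCR with fluorescent labelling and capillary electrophoresis; the transfected constructs report exogenous NR-GAL4 chimera activity, fitted upward against DMSO.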

[2] = target: Oxysterols receptor LXR-alpha (Homo sapiens) (UniProt Q13133); assay: ATG_LXRa_TRANS: Attagene TRANS-FACTORIAL HepG2 Assay for human Liver X Receptor alpha (LXRa) (AID 2282980; active = hit-call score of the fitted dose curve at least 0.9, where 1 is the maximum); conditions: HepG2 Attagene TRANS reporter, LXRa transactivation
Oxysterols receptor LXR-alpha (Homo sapiens), sequence (Q13133 whole entry, looked up, the tested form may be a part): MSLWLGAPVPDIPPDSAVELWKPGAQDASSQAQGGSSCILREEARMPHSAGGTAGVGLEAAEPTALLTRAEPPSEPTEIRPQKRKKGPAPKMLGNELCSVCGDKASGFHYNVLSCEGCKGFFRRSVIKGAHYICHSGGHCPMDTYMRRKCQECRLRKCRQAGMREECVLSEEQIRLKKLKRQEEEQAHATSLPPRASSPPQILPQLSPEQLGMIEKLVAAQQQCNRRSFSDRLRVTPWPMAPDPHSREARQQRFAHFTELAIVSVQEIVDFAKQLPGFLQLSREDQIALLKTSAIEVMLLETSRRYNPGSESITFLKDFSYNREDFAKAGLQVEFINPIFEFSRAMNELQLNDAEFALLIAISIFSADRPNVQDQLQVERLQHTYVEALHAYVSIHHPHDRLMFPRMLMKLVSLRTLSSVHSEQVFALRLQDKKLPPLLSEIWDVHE
How it was run: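 Transfect HepG2 with GAL4-UAS multiplex reporter constructs (TRANS format, chimeric receptor-GAL4); treat 24 h; extract RNA, reverse-transcribe, PCR-amplify, FAM-label, HpaI-digest; resolve fragments by capillary electrophoresis. Upward response vs DMSO.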

[3] = target: Oxysterols receptor LXR-beta (Homo sapiens) (UniProt P55055); assay: ATG_LXRb_TRANS: Attagene TRANS-FACTORIAL HepG2 Assay for human Liver X Receptor beta (LXRb) (AID 2282981; active = hit-call score of the fitted dose curve at least 0.9, where 1 is the maximum); conditions: HepG2 Attagene TRANS GAL4-LXRb reporter, mRNA
Oxysterols receptor LXR-beta (Homo sapiens), sequence (P55055 whole entry, looked up, the tested form may be a part): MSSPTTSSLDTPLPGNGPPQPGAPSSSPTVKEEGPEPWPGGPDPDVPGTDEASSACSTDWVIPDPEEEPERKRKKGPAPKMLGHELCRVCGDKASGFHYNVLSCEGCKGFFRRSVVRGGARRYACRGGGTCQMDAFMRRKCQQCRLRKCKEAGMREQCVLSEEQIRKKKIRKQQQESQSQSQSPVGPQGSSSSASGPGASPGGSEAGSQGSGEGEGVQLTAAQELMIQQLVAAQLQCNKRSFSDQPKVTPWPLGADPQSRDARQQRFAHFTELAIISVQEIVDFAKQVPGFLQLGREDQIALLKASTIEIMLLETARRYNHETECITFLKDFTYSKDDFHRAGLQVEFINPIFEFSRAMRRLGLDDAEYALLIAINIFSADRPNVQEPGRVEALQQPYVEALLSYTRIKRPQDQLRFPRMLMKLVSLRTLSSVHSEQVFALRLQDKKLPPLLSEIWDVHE
How it was run: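 Gain-of-signal mRNA reporter endpoint, DMSO as negative control. Transiently transfected HepG2 cells carrying the NR-Gal4 chimera and GAL4-UAS reporter units were treated 24 h; transcripts quantified by RT-PCR and capillary electrophoresis fluorescence.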

[4] = target: Hepatocyte nuclear factor 4-alpha (Homo sapiens) (UniProt P41235); assay: ATG_HNF4a_TRANS: Attagene TRANS-FACTORIAL HepG2 Assay for human Hepatocyte Nuclear Factor 4 alpha (HNF4a) (AID 2282982; active = hit-call score of the fitted dose curve at least 0.9, where 1 is the maximum); conditions: HepG2 HNF4a transactivation reporter, mRNA readout
Hepatocyte nuclear factor 4-alpha (Homo sapiens), sequence (P41235 whole entry, looked up, the tested form may be a part): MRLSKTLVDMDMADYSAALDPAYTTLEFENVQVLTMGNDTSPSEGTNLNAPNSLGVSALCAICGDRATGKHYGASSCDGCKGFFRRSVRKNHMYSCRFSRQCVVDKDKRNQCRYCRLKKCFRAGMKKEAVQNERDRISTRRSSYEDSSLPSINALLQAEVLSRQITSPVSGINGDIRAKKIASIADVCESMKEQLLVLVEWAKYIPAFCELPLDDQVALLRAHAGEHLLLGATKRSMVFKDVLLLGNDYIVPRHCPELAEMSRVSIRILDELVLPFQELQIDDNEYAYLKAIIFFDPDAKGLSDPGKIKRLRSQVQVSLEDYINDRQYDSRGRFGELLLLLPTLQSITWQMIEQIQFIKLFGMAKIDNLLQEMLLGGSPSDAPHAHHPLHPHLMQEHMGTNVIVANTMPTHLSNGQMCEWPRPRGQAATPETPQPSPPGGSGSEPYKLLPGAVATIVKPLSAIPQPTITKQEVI
How it was run: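 Gain-of-signal mRNA induction, relative to DMSO vehicle, was read after 24 h compound treatment of HepG2 cells bearing transfected GAL4-UAS reporters. Detection used RT-PCR, 6-FAM primer extension and capillary electrophoresis.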

[5] = ATG_M_06_TRANS: Attagene TRANS-FACTORIAL HepG2 Assay for M06 Transcription Factor (Internal Marker) (AID 2282983; active = hit-call score of the fitted dose curve at least 0.9, where 1 is the maximum); conditions: HepG2 Attagene TRANS M06 internal marker reporter
How it was run: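 Transfect HepG2 with MRTUs → dose compounds 24 h → isolate RNA, oligo(dT) RT → PCR with reporter primers → 6-FAM primer extension → HpaI digest → CE fragment analysis. Positive direction vs DMSO.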

[6] = target: Transcriptional activator Myb (Homo sapiens) (UniProt P10242); assay: ATG_Myb_CIS: Attagene CIS-FACTORIAL HepG2 Assay for human Myeloblastosis (Myb) Proto-Oncogene Transcription Factor (AID 2282986); conditions: HepG2 Attagene CIS-FACTORIAL Myb reporter transcription; actives raise or lower the signal
Transcriptional activator Myb (Homo sapiens), sequence (P10242 whole entry, looked up): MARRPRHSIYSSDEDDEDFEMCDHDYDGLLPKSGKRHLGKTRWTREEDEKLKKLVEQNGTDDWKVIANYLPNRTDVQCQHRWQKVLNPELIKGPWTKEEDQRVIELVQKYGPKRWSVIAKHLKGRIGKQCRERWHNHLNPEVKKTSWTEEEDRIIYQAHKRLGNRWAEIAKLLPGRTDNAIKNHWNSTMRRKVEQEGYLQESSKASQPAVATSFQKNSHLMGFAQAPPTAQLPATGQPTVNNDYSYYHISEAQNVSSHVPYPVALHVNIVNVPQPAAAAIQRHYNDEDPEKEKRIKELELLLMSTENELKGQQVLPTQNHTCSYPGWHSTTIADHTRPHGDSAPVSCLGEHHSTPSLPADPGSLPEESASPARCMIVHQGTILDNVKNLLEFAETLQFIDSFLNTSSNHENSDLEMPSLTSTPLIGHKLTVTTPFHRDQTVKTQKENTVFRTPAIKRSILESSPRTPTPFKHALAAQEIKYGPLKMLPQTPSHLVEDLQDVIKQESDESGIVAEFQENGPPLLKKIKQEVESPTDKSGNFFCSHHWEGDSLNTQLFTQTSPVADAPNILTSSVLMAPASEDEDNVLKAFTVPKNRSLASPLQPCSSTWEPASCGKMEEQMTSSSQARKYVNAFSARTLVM
How it was run: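 Fluorescence signals from capillary electrophoresis of RT-PCR-amplified reporter cDNA give the read-out. Cells: HepG2 transfected with multiple cis-regulated reporter units. Exposure lasts 24 hours; DMSO defines baseline for gain or loss of signal.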

[7] = target: Nuclear respiratory factor 1 (Homo sapiens) (UniProt Q16656); assay: ATG_NRF1_CIS: Attagene CIS-FACTORIAL HepG2 Assay for human Nuclear Respiratory Factor 1 (NRF1) Orphan Gene (AID 2282987); conditions: HepG2 NRF1 cis-element reporter, Attagene multiplex; actives raise or lower the signal
Nuclear respiratory factor 1 (Homo sapiens), sequence (Q16656 whole entry, looked up): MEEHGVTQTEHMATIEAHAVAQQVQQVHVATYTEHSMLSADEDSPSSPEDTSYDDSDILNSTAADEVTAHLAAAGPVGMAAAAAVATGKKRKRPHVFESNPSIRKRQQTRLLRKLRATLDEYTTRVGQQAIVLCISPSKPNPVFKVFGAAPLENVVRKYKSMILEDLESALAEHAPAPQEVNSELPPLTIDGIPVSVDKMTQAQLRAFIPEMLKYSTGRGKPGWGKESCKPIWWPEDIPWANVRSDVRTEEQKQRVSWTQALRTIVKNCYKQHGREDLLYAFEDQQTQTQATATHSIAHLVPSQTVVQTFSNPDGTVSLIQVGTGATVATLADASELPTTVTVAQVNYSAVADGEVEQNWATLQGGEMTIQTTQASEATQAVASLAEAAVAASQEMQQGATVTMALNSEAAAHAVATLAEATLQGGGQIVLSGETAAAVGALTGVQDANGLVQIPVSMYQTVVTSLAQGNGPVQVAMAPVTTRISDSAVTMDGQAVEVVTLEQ
How it was run: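 Transcriptional reporter readout, one component of a 52-endpoint multiplexed HepG2 panel. Exposure 24 h; mRNA detected via RT-PCR and fluorescent capillary electrophoresis; fitting in both directions against DMSO.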

[8] = ATG_NFI_CIS: Attagene CIS-FACTORIAL HepG2 Assay for human Nuclear Factor I (NFI) (AID 2282989); conditions: HepG2 cis-regulatory reporter, NFI response element transcription; actives raise or lower the signal
How it was run: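 Read-out: reporter mRNA via RT-PCR plus capillary electrophoresis with fluorescence detection. Transiently transfected HepG2 (endogenous TF activity on cis promoters), 24 h compound exposure; gain or loss of signal fitted against DMSO.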

[9] = target: Myc proto-oncogene protein (Homo sapiens) (UniProt P01106); assay: ATG_Myc_CIS: Attagene CIS-FACTORIAL HepG2 Assay for human Myelocytomatosis (Myc) Proto-Oncogene Transcription Factor (AID 2282990); conditions: HepG2, Attagene cis-reporter transcription factor activity; actives raise or lower the signal
Myc proto-oncogene protein (Homo sapiens), sequence (P01106 whole entry, looked up, the tested form may be a part): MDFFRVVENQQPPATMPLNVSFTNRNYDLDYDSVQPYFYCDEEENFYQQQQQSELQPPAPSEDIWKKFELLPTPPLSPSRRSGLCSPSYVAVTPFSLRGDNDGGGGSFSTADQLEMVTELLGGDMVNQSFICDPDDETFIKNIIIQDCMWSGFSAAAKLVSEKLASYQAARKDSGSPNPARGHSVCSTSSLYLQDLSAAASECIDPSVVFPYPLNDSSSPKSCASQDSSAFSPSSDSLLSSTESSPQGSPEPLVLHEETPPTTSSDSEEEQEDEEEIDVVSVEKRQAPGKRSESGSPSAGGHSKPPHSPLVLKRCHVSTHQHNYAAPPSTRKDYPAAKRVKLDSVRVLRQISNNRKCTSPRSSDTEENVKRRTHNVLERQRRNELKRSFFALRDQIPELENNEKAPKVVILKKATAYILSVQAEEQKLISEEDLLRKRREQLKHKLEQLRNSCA
How it was run: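 Read-out: fluorescent reporter mRNA fragments resolved by capillary electrophoresis after RT-PCR. Human HepG2 liver cells carried transfected cis-element reporter units and were dosed for 24 h. Gain or loss of signal fitted relative to DMSO baseline.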

[10] = ATG_NF_kB_CIS: Attagene CIS-FACTORIAL HepG2 Assay for human Nuclear Factor Kappa B (NF-kB) (AID 2282991); conditions: HepG2 Attagene cis-factorial NF-kB reporter mRNA; actives raise or lower the signal
How it was run: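 HepG2, transient multi-reporter transfection, cis promoter elements (endogenous TFs). 24 h exposure. Total RNA → RT → PCR → 6-FAM label → HpaI → CE. Gain/loss vs DMSO.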

[11] = ATG_NRF2_ARE_CIS: Attagene CIS-FACTORIAL HepG2 Assay for human Nuclear Factor Erythroid 2 Related Factor 2 (NFR2) response to Antioxidant Response Elements (ARE) (AID 2282992); conditions: HepG2 Attagene ARE/NRF2 reporter, transcription factor activity; actives raise or lower the signal
How it was run: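 Multiplexed reporter mRNA profiling in HepG2 after a 24 h chemical exposure. Curves fitted in both directions relative to DMSO negative control.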

[12] = ATG_Oct_MLP_CIS: Attagene CIS-FACTORIAL HepG2 Assay for human Octamer-Binding Transcription Factor (Oct) (AID 2282993); conditions: HepG2 Attagene cis-factorial Oct reporter, mRNA; actives raise or lower the signal
How it was run: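 Read-out: reporter mRNA via RT-PCR plus capillary electrophoresis of 6-FAM-labelled fragments. Transiently transfected HepG2, 24 h exposure, endogenous TF activity on cis elements. Gain or loss of signal fitted relative to DMSO.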

[13] = target: Cellular tumor antigen p53 (Homo sapiens) (UniProt P04637); assay: ATG_p53_CIS: Attagene CIS-FACTORIAL HepG2 Assay for human p53 Transcription Factor (AID 2282994); conditions: HepG2 p53 cis-element reporter, Attagene mRNA; actives raise or lower the signal
Cellular tumor antigen p53 (Homo sapiens), sequence (P04637 whole entry, looked up): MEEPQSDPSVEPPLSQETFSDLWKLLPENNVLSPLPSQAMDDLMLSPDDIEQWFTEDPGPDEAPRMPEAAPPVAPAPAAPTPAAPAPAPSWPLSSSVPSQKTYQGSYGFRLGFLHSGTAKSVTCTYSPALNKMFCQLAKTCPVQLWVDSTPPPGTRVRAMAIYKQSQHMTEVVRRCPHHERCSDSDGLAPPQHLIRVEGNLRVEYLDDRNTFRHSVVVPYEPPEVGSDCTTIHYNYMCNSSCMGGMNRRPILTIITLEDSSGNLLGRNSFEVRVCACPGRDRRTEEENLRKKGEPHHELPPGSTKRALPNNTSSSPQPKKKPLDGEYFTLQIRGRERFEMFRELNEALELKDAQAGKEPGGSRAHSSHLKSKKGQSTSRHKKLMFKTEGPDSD
How it was run: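 Multiplexed reporter mRNA assay in human HepG2 liver cells; cis-regulated units report endogenous factor activity. Values come from bidirectional curve fitting against DMSO negative control after 24 h treatment.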

[14] = ATG_M_32_TRANS: Attagene TRANS-FACTORIAL HepG2 Assay for M32 Transcription Factor (Internal Marker) (AID 2282984; active = hit-call score of the fitted dose curve at least 0.9, where 1 is the maximum;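 note: transcript level of a background control reporter unit measured by RT-PCR and capillary electrophoresis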); conditions: HepG2 Attagene TRANS M32 internal marker reporter
How it was run: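 Capillary electrophoresis of 6-FAM-labelled reporter fragments gives the signal; data fitted for gain over DMSO negative control. Source: HepG2 cells bearing transient multiple reporter transcription units, 24 h exposure.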

[15] = target: Nuclear receptor subfamily 4 group A member 2 (Homo sapiens) (UniProt P43354); assay: ATG_NURR1_TRANS: Attagene TRANS-FACTORIAL HepG2 Assay for human Nuclear Receptor Related Protein 1 (NURR1) (AID 2282985; active = hit-call score of the fitted dose curve at least 0.9, where 1 is the maximum); conditions: HepG2 Attagene TRANS reporter, mRNA readout
Nuclear receptor subfamily 4 group A member 2 (Homo sapiens), sequence (P43354 whole entry, looked up): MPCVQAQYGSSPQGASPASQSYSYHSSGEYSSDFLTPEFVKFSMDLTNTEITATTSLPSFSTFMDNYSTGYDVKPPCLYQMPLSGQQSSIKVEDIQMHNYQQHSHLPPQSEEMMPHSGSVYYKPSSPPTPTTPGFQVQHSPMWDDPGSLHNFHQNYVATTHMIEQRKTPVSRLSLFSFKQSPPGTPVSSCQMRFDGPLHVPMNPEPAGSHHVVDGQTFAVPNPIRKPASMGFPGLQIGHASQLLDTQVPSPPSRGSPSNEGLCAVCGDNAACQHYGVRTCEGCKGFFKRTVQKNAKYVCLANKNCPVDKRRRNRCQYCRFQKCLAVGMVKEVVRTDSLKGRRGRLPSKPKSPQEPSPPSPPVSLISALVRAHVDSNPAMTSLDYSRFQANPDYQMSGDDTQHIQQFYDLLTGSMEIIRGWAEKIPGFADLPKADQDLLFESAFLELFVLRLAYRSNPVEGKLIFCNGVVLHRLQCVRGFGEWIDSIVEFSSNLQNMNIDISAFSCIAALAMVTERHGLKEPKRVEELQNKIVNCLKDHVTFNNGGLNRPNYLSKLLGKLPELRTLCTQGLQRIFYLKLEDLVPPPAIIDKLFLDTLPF
How it was run: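 HepG2 / transient MRTU transfection / 24 h compound exposure / RT-PCR + CE fluorescence of reporter mRNA / gain-of-signal vs DMSO.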

Measured: outcome

CCCCCCCCCCCCCCCCCC(=O)OCCCCCCCCCCCCCC(C)C
not listed: [14] | [15]
inactive: all other assays above

NC(N)=S
not listed: [3] | [8] | [10] | [15]
inactive: all other assays above

O=C(O)C1=NN(c2ccc(S(=O)(=O)O)cc2)C(=O)C1
not listed: [5] | [10]
inactive: all other assays above

CCO[Si](CCC#N)(OCC)OCC
not listed: [13]
inactive: all other assays above

CC(=O)c1ccc(O)cc1
not listed: [3] | [15]
inactive: all other assays above
